{"source": "ChEMBL document CHEMBL2218924", "about": "“A broad activity screen in support of a chemogenomic map for kinase signalling research and drug discovery” (Biochem J, 2013)", "key": {"[1]": {"molecular_target": "T1, Ephrin type-A receptor 3 (Homo sapiens) (UniProt P29320)", "T1 sequence (whole entry)": "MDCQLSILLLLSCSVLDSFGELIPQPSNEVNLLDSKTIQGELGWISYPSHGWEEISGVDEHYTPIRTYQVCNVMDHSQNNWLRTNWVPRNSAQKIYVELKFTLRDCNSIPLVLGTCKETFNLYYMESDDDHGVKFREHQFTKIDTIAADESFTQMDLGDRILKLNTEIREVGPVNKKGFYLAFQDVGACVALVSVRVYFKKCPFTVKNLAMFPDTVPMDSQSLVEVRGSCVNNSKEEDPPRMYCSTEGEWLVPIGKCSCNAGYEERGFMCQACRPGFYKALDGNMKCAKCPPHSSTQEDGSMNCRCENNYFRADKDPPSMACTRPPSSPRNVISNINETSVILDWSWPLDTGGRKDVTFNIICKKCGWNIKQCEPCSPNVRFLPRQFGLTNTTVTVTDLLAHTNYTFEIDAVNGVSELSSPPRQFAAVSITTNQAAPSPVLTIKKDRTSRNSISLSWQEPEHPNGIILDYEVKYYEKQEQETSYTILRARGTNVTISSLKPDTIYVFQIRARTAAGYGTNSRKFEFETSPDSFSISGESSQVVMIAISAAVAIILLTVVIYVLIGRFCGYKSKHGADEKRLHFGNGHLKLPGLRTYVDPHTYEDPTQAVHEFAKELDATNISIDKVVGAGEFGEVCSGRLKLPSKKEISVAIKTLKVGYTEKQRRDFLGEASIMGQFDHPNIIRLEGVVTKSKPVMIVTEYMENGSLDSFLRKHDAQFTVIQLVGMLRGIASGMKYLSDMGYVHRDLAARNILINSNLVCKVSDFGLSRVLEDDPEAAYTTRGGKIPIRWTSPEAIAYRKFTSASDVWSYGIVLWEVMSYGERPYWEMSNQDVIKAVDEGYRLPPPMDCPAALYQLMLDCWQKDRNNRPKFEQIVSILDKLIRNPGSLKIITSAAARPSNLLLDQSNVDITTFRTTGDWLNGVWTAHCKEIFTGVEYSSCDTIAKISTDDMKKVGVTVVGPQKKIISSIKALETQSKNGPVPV", "settings": "at 10 µM"}, "[2]": {"molecular_target": "Ephrin type-A receptor 4 (Homo sapiens) (UniProt P54764)", "sequence (P54764 whole entry)": "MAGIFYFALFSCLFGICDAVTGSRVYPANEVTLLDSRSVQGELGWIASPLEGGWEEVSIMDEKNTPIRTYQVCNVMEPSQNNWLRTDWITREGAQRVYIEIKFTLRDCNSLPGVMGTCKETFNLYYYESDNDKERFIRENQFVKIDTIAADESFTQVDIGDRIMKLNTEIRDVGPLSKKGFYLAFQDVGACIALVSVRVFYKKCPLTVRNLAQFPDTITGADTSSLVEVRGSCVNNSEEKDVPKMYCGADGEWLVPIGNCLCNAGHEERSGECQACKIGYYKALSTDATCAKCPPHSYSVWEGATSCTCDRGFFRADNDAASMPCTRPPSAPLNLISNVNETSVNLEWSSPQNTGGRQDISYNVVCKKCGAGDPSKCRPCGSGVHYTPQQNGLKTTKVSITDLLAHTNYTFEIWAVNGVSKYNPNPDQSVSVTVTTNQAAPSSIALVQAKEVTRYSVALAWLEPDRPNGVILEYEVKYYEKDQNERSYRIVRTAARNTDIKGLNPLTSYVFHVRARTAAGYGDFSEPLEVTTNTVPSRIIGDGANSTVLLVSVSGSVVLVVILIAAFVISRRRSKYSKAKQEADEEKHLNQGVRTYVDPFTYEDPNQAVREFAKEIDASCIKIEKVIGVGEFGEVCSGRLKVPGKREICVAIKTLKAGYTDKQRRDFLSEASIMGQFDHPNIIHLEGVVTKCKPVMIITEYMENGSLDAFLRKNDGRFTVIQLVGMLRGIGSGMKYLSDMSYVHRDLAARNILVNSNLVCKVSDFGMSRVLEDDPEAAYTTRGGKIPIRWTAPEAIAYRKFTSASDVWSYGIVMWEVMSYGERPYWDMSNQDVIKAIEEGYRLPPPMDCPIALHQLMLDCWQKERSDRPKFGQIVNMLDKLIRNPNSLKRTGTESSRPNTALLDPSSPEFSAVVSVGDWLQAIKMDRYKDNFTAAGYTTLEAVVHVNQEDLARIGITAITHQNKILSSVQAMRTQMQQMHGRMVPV", "settings": "at 1 µM"}, "[3]": {"molecular_target": "Ephrin type-A receptor 4 (Homo sapiens) (UniProt P54764)", "settings": "at 10 µM"}, "[4]": {"molecular_target": "Ephrin type-A receptor 5 (Homo sapiens) (UniProt P54756)", "sequence (P54756 whole entry)": "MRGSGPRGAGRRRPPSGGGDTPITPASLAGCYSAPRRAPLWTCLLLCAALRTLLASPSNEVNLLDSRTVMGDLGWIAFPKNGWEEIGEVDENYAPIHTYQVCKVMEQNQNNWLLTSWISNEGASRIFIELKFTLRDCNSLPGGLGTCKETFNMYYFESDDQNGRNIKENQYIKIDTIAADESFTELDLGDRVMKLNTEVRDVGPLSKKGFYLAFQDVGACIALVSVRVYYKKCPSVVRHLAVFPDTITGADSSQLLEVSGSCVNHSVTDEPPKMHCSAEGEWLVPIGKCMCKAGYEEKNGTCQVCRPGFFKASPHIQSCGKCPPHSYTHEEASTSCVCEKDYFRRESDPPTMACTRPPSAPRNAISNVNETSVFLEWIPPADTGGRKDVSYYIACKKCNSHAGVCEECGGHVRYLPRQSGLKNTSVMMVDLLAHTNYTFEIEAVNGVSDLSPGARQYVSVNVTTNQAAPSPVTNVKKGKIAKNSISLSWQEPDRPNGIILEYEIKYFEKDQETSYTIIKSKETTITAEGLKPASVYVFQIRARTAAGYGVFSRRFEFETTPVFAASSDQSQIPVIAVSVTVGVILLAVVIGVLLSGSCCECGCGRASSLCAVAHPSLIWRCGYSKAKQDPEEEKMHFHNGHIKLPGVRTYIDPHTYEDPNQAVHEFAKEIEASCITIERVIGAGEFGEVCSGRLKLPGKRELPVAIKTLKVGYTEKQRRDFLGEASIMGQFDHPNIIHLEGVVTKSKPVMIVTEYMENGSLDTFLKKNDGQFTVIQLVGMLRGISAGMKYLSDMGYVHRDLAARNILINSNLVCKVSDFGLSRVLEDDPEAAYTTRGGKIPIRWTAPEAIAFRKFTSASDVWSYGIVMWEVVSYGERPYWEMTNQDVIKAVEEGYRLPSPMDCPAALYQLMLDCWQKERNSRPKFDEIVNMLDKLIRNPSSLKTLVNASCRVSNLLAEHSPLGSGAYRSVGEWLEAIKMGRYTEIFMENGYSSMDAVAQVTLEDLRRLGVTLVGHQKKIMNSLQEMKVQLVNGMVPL", "settings": "at 1 µM"}, "[5]": {"molecular_target": "Ephrin type-A receptor 5 (Homo sapiens) (UniProt P54756)", "settings": "at 10 µM"}, "[6]": {"molecular_target": "Ephrin type-A receptor 7 (Homo sapiens) (UniProt Q15375)", "sequence (Q15375 28-998 limits assumed)": "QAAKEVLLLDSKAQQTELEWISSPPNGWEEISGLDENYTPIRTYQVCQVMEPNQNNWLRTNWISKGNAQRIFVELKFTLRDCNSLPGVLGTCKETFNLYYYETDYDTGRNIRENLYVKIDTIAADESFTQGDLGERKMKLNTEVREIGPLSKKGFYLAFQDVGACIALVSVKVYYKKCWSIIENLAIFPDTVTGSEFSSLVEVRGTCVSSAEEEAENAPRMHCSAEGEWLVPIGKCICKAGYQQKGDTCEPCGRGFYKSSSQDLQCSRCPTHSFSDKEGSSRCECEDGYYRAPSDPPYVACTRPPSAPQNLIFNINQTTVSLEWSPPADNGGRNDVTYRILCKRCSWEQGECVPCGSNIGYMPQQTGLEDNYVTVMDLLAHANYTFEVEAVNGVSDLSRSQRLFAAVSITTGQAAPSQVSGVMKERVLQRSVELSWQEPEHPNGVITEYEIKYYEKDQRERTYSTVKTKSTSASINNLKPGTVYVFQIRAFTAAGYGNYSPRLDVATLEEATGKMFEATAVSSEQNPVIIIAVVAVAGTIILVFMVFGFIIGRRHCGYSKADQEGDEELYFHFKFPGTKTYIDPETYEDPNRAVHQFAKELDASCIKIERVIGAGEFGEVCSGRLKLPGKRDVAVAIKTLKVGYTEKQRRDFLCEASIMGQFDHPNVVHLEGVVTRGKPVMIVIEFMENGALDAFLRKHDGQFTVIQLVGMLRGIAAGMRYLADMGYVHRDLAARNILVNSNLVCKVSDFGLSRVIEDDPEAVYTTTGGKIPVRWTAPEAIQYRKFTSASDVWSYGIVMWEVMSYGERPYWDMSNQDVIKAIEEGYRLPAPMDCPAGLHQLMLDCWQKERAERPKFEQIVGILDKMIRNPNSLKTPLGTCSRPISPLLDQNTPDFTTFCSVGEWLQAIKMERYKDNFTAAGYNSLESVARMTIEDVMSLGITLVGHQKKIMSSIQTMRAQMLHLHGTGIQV", "settings": "at 1 µM"}, "[7]": {"molecular_target": "Ephrin type-A receptor 7 (Homo sapiens) (UniProt Q15375)", "settings": "at 10 µM"}, "[8]": {"molecular_target": "T2, Ephrin type-A receptor 8 (Homo sapiens) (UniProt P29322)", "T2 sequence (whole entry)": "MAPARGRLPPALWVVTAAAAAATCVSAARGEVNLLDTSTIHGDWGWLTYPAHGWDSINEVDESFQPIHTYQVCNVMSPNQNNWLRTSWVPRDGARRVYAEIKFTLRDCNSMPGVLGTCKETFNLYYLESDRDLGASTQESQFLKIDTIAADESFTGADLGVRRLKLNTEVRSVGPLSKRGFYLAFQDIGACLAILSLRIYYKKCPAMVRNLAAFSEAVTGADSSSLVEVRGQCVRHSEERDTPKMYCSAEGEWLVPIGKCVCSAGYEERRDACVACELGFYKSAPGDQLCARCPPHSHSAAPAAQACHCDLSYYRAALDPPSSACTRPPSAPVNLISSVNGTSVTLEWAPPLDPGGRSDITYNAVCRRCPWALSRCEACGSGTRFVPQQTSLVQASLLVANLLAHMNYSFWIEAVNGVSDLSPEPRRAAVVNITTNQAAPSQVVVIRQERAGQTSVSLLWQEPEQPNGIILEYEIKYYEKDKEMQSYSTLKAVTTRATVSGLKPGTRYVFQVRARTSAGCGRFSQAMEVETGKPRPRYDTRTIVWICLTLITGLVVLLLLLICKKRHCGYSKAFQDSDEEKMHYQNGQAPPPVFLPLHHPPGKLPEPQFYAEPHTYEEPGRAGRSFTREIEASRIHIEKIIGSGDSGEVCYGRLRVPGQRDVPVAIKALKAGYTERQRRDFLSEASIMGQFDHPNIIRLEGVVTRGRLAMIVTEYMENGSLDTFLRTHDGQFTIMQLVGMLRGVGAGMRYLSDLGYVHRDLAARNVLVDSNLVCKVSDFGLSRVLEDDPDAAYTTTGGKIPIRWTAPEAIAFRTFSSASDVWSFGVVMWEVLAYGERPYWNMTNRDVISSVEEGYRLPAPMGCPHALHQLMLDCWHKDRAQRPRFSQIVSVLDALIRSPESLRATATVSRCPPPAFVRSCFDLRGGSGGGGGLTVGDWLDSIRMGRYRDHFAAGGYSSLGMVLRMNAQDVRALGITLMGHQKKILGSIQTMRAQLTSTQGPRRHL", "settings": "at 1 µM"}, "[9]": {"molecular_target": "T2, Ephrin type-A receptor 8 (Homo sapiens)", "settings": "at 10 µM"}, "[10]": {"molecular_target": "T3, Ephrin type-B receptor 1 (Homo sapiens) (UniProt P54762)", "T3 sequence (whole entry)": "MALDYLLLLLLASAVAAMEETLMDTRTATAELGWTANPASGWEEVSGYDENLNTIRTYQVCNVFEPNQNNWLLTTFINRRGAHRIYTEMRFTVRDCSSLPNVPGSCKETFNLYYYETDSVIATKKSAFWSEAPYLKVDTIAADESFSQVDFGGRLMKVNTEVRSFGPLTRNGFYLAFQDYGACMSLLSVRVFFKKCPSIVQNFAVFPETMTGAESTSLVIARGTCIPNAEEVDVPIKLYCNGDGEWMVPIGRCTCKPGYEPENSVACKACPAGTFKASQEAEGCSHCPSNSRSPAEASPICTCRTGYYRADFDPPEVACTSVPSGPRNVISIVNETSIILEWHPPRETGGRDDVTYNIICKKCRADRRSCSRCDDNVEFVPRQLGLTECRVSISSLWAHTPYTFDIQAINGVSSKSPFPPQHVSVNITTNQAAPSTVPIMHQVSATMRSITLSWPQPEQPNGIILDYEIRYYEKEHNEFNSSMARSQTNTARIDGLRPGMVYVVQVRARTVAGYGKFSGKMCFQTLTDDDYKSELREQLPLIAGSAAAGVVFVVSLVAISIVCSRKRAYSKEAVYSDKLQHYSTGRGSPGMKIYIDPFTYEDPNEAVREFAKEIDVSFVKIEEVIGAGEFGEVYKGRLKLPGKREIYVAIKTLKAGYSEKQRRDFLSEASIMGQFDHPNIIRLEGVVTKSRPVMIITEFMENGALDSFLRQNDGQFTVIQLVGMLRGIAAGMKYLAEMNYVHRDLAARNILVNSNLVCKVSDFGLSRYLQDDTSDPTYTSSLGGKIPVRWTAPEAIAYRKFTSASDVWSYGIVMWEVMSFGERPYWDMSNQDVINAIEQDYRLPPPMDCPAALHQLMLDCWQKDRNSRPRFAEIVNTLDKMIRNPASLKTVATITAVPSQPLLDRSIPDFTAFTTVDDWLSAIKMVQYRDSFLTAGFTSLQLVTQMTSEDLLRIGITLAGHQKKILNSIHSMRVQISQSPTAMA", "settings": "at 1 µM"}}, "data": [{"smiles": "CO[C@H]1C[C@@H]2CC[C@@H](C)[C@@](O)(O2)C(=O)C(=O)N2CCCC[C@H]2C(=O)O[C@H]([C@H](C)C[C@@H]2CC[C@@H](O)[C@H](OC)C2)CC(=O)[C@H](C)/C=C(\\C)[C@@H](O)[C@@H](OC)C(=O)[C@H](C)C[C@H](C)/C=C/C=C/C=C/1C", "values": [{"measurement": "residual activity", "setting": "[1]", "result": 129, "unit": "%"}, {"measurement": "residual activity", "setting": "[2]", "result": 104, "unit": "%"}, {"measurement": "residual activity", "setting": "[3]", "result": 100, "unit": "%"}, {"measurement": "residual activity", "setting": "[4]", "result": 112, "unit": "%"}, {"measurement": "residual activity", "setting": "[5]", "result": 116, "unit": "%"}, {"measurement": "residual activity", "setting": "[6]", "result": 100, "unit": "%"}, {"measurement": "residual activity", "setting": "[7]", "result": 92, "unit": "%"}, {"measurement": "residual activity", "setting": "[8]", "result": 96, "unit": "%"}, {"measurement": "residual activity", "setting": "[9]", "result": 119, "unit": "%"}, {"measurement": "residual activity", "setting": "[10]", "result": 101, "unit": "%"}]}]}
